Experimental data taken from ChEMBL document CHEMBL1157539, “Thousands of chemical starting points for antimalarial lead identification” (Nature, 2010).

Each compound was assayed on Plasmodium falciparum (assay: GSK_TCMDC: Inhibition of Plasmodium falciparum Dd2 in whole red blood cells, using parasite LDH activity as an index of growth. Test compounds present at 2uM).
Assay type: functional

SMILES	Inhibition [%]
CC1CN(c2ccc(NC(=O)c3cccs3)cc2)CCN1Cc1cccc(F)c1.O=C(O)C(F)(F)F (stereo not given)	96
COc1ccccc1C1CC(c2ccccc2)=NN1C(=O)c1ccccc1 (stereo not given)	93
CCN(CC)CCn1c(=N)n(CC(O)c2ccc(Cl)c(Cl)c2)c2ccccc21.Cl (stereo not given)	88
CC(O)C1CCCCN1C(=O)c1cccc(-c2ccc(-c3nc4ccccc4[nH]3)s2)c1 (stereo not given)	23
COc1cc(Cc2cnc(N)nc2N)cc(OCCCCCCN2C(=O)c3ccccc3C2=O)c1OC	3
Cc1ccc(C(=O)NC2CCN(CCNC(=O)Nc3cc(C)nc4ccccc34)CC2)cc1	76
O=C(Nc1cccc(-c2ccc(-c3nc4cc(F)ccc4[nH]3)cc2)c1)c1ccoc1	6
COc1cc(Nc2nccn3c(-c4ccsc4)cnc23)cc(OC)c1OC	78
CCCC(=O)NC(c1cccs1)c1cc(Cl)c2cccnc2c1O (stereo not given)	61
Oc1ccc(-c2cncc(NCc3ccc(F)c(F)c3)c2)cc1	80
COc1ccc(C(=O)O)cc1OCc1ccccc1	0
Cc1c(F)cc(C(=O)NC2CC2)cc1-c1ccc2c(cnn2S(=O)(=O)c2ccc(Cl)s2)c1	50
C[C@H](NC(=O)c1c(CN2CCC(NC(=O)CC(C)(C)C)CC2)c(-c2cccs2)nc2ccccc12)C1CCCCC1	70
Cc1cc(-c2ccc3occ(CCN)c3c2)cnc1N	56
CC(C)CCCC(C)(C)NC[C@@H](O)[C@H](Cc1ccccc1)NC(=O)c1cc(NC(C)C)cc(N2CCCCS2(=O)=O)c1.O=CO	98
COc1ccc(Nc2c3ccc(Cl)cc3nc3ccc(OC)cc23)cc1.Cl	99
Cc1ccc(-c2ccn(Cc3ccc(OCc4ccccc4)cc3)n2)cn1.Cc1ccc(-c2ccnn2Cc2ccc(OCc3ccccc3)cc2)cn1	92
Cc1sc2cc(Cl)cc(Cl)c2c1S(=O)(=O)Nc1ccc2nccc(N3CCNCC3)c2c1.Cl	99
Fc1ccc2[nH]c(-c3cccc(-c4cccc(CN5CCN(c6ccncc6)CC5)c4)c3)nc2c1.O=C(O)C(F)(F)F	99
COc1ccc(Cc2c(C)nc3nc(N)nc(N)c3c2C)cc1OC.Cl	0

SMILES	Inhibition [%]
O=C(Cn1c(CCc2cccc(F)c2F)cc(=O)c2ccccc21)N(Cc1ccc(-c2ccc(C(F)(F)F)cc2)cc1)C1CCN(CCO)CC1.O=C(O)C(O)C(O)C(=O)O	84
Cc1cc(OCCCN2CCCCC2)ccc1NC(=O)COc1ccc(Cl)cc1C(=O)c1cc(C#N)cc(C(F)(F)F)c1	7
Cc1cccc(Nc2nc3nonc3nc2Nc2cccc(Cl)c2Cl)c1C	95
CNC(=O)/C=C/c1cc(NC(=O)Nc2cc(C)nc3c(F)cccc23)ccc1OC	70
COCCOc1ccc(C(F)(F)F)cc1NC(=O)Cc1c(F)cccc1Cl	74
Cc1cccc2nc(-c3cccc(-c4cccc(CNCc5cnn(-c6ccccc6)n5)c4)c3)[nH]c12.O=C(O)C(F)(F)F	38
CCCCCCCCN1CCCN(C(=O)c2cccc(NC(=O)Nc3ccc4ccccc4c3)c2)CC1.O=C(O)C(F)(F)F	39
COc1ccc(CNCc2ccsc2)cc1-c1ccc(OC)c(S(=O)(=O)NCCN2CCCC2)c1.O=C(O)C(F)(F)F	62
COc1ccc(Cl)cc1N1CCN(CCCNC(=O)c2ccc(-c3nc4cc(Cl)c(F)cc4[nH]3)cc2)CC1	98
Cc1ccc(C(=O)Nc2ccc(C)c(OC3CCN(CCC(C)C)C3)c2)cc1.O=C(O)C(F)(F)F (stereo not given)	53
COc1cc(-c2cc3cc(Cl)c(Cl)cc3[nH]2)ccc1C(=O)NC1CCN(Cc2ccccc2)CC1.O=C(O)C(F)(F)F	100
CC(=O)Oc1c(C(=O)C2CCC(C(C)(C)C)CC2)c(OC(C)=O)c2ccccc2c1OC(C)=O (stereo not given)	96
CCC[C@@H]([C@@H](CC(C)C)C(=O)N[C@H](C(=O)Nc1nccs1)C(C)(C)SCCNC(=O)OCC)N(O)C=O	97
COc1ccc2nccc([C@@H](O)CN3CCC(NCc4cnc5c(c4)NC(=O)CS5)CC3)c2c1.O=C(O)C(=O)O	29
CCCC(=O)Nc1ccc(OCCCN(Cc2ccccc2C(F)(F)F)c2ccc(C#N)c(C(F)(F)F)c2)cc1	79
CCN(CC)C(=S)N/N=C1/C(=O)Nc2c(C)cccc21	69
COc1ccc2nccc([C@@H](O)CN3CCC(NCc4nc5c(cc4Cl)OCC(=O)N5)C(F)C3)c2c1.Cl (stereo not given in full)	29
Cl.c1ccc2c(NCCCCCCNc3ccnc4ccccc34)ccnc2c1	12
CCOC(=O)c1ccc(N2CCN(CCCNC(=O)/C(=C/C=C/c3cc4cc(Cl)c(Cl)cc4[nH]3)OC)CC2)cc1	72
CN(C)CCNC(=O)[C@H](CC1CCCCC1)NC(=O)c1ccc(O)c(-c2ccc(Cl)c(Cl)c2)c1	97
